± gives the standard deviation of the averaged measurements.
Legend:
IL-6-GFP PC-9GR = experiment: cell viability (CCK-8 OD) relative to DMSO control (fraction of control); higher = more viable cells; details: compound concentration: 10 uM; treatment time: 48 h
Outline: (§1)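 PC-9 and PC-9GR lung cancer cells expressing lentiviral IL-6-GFP were plated at 3000 cells/well in 96-well plates and treated for 48 h with each library compound at a final 10 μM. Viability was determined by CCK-8 absorbance as a ratio of each well's optical density to the vehicle control well.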

IL-6-GFP PC-9 = experiment: as above; details: compound concentration: 10 uM; treatment time: 48 h
Outline: as §1

Structure (SMILES): C[Se]CC[C@H](N)C(=O)O [L-SelenoMethionine]
- cell viability (IL-6-GFP PC-9GR): 1.19 ± 0.22
- cell viability (IL-6-GFP PC-9): 1.28 ± 0.098

Structure (SMILES): COc1cc(-c2coc3cc4c(c(OC)c3c2=O)OCO4)cc(OC)c1OC [Irisflorentin]
- cell viability (IL-6-GFP PC-9GR): 0.826 ± 0.2
- cell viability (IL-6-GFP PC-9): 1.04 ± 0.12

Structure (SMILES): CCCCOc1ccc(CC(=O)NO)cc1 [Bufexamac]
- cell viability (IL-6-GFP PC-9GR): 1.2 ± 0.39
- cell viability (IL-6-GFP PC-9): 0.928 ± 0.073

Structure (SMILES): Nc1ccccc1NC(=O)c1ccc(CNC(=O)OCc2cccnc2)cc1 [Entinostat (MS-275)]
- cell viability (IL-6-GFP PC-9GR): 0.59 ± 0.036
- cell viability (IL-6-GFP PC-9): 0.465 ± 0.028

Structure (SMILES): CC(=O)OC1(C(C)=O)CCC2C3CC(C)C4=CC(=O)C=CC4(C)C3(F)C(O)CC21C (stereo not drawn) [Fluorometholone Acetate]
- cell viability (IL-6-GFP PC-9GR): 0.701 ± 0.05
- cell viability (IL-6-GFP PC-9): 0.947 ± 0.087

Structure (SMILES): COc1ccc2cc(C(C)C(=O)[O-])ccc2c1.[Na+] (stereo not drawn) [Naproxen Sodium]
- cell viability (IL-6-GFP PC-9GR): 1.36 ± 0.035
- cell viability (IL-6-GFP PC-9): 1.16 ± 0.16

Structure (SMILES): Cc1nc(Nc2ncc(C(=O)Nc3c(C)cccc3Cl)s2)cc(N2CCN(CCO)CC2)n1 [Dasatinib]
- cell viability (IL-6-GFP PC-9GR): 0.953 ± 0.026
- cell viability (IL-6-GFP PC-9): 0.206 ± 0.2

Structure (SMILES): Cc1cc2ncc(C(=O)NCC(C)(C)NCC(=O)N3CCCC3C#N)cn2n1 (stereo not drawn) [Anagliptin]
- cell viability (IL-6-GFP PC-9GR): -0.0161 ± 0.12
- cell viability (IL-6-GFP PC-9): 1.23 ± 0.022

Structure (SMILES): Cc1coc2c1C(=O)C(=O)c1c-2ccc2c(C)cccc12 [Tanshinone I]
- cell viability (IL-6-GFP PC-9GR): 1.32 ± 0.097
- cell viability (IL-6-GFP PC-9): 1.51 ± 0.29

Structure (SMILES): CC(=O)N1CC(O)CC1C(=O)O (stereo not drawn) [Oxaceprol]
- cell viability (IL-6-GFP PC-9GR): 1.22 ± 0.15
- cell viability (IL-6-GFP PC-9): 1.05 ± 0.098

Structure (SMILES): COc1ccc2c(c1)nc(S(=O)Cc1ncc(C)c(OC)c1C)[n]2[Na] (stereo not drawn) [Omeprazole Sodium]
- cell viability (IL-6-GFP PC-9GR): 0.872 ± 0.13
- cell viability (IL-6-GFP PC-9): 0.963 ± 0.16

Structure (SMILES): CN(C)C/C=C/C(=O)Nc1cc2c(Nc3ccc(F)c(Cl)c3)ncnc2cc1OC1CCOC1.O=C(O)/C=C\C(=O)O.O=C(O)/C=C\C(=O)O (stereo not drawn) [Afatinib (BIBW2992) Dimaleate]
- cell viability (IL-6-GFP PC-9GR): 0.22 ± 0.11
- cell viability (IL-6-GFP PC-9): 0.167 ± 0.22

Structure (SMILES): Nc1ccc(F)cc1NC(=O)c1ccc(CNC(=O)/C=C/c2cccnc2)cc1 [Tucidinostat (Chidamide)]
- cell viability (IL-6-GFP PC-9GR): 0.836 ± 0.38
- cell viability (IL-6-GFP PC-9): 0.606 ± 0.23

Structure (SMILES): CN1C(C(=O)Nc2ccccn2)=C(O)c2sccc2S1(=O)=O [Tenoxicam]
- cell viability (IL-6-GFP PC-9GR): 1.16 ± 0.15
- cell viability (IL-6-GFP PC-9): 1.21 ± 0.1

Structure (SMILES): CNCc1ccc(-c2[nH]c3cc(F)cc4c3c2CCNC4=O)cc1.O=P(O)(O)O
- cell viability (IL-6-GFP PC-9GR): 0.93 ± 0.16
- cell viability (IL-6-GFP PC-9): 1.05 ± 0.15

Structure (SMILES): Clc1ccc(C(c2ccccc2Cl)C(Cl)Cl)cc1 (stereo not drawn) [Mitotane]
- cell viability (IL-6-GFP PC-9GR): 1.2 ± 0.1
- cell viability (IL-6-GFP PC-9): 0.958 ± 0.05

Structure (SMILES): COc1cc2ncnc(Nc3ccc(F)c(Cl)c3)c2cc1OCCCN1CCOCC1 [Gefitinib (ZD1839)]
- cell viability (IL-6-GFP PC-9GR): 0.9 ± 0.06
- cell viability (IL-6-GFP PC-9): 0.664 ± 0.061

Structure (SMILES): Nc1nc(F)nc2c1ncn2C1OC(CO)C(O)C1O (stereo not drawn) [Fludarabine]
- cell viability (IL-6-GFP PC-9GR): 0.214 ± 0.12
- cell viability (IL-6-GFP PC-9): 0.232 ± 0.026

Structure (SMILES): CCS(=O)(=O)N1CC(CC#N)(n2cc(-c3ncnc4[nH]ccc34)cn2)C1.O=P(O)(O)O [Baricitinib phosphate]
- cell viability (IL-6-GFP PC-9GR): 0.391 ± 0.7
- cell viability (IL-6-GFP PC-9): 1.0937 ± 7.8e-05

Structure (SMILES): CO/N=C(\C(=O)NC1C(=O)N2C(C(=O)OCOC(=O)C(C)(C)C)=C(C)CSC12)c1csc(N)n1.Cl (stereo not drawn) [Cefetamet pivoxil hydrochloride]
- cell viability (IL-6-GFP PC-9GR): 1.25 ± 0.28
- cell viability (IL-6-GFP PC-9): 1.14 ± 0.056

Structure (SMILES): CCC1(O)C(=O)OCc2c1cc1n(c2=O)Cc2cc3cc(O)ccc3nc2-1 [(S)-10-Hydroxycamptothecin]
- cell viability (IL-6-GFP PC-9GR): 0.466 ± 0.076
- cell viability (IL-6-GFP PC-9): 0.433 ± 0.032

Structure (SMILES): COc1cc2nccc(Oc3ccc(NC(=O)Nc4cc(C)on4)c(Cl)c3)c2cc1OC [Tivozanib (AV-951)]
- cell viability (IL-6-GFP PC-9GR): 0.792 ± 0.15
- cell viability (IL-6-GFP PC-9): 0.353 ± 0.036

Structure (SMILES): Cl.Cl.Cl.Cl.Cl.Cl.Cl.Cl.c1cc(CN2CCCNCCNCCCNCC2)ccc1CN1CCCNCCNCCCNCC1 [Plerixafor 8HCl (AMD3100 8HCl)]
- cell viability (IL-6-GFP PC-9GR): 1.04 ± 0.12
- cell viability (IL-6-GFP PC-9): 1.13 ± 0.1

Structure (SMILES): CC(C)Cc1ccc(C(C)C(=O)O)cc1 (stereo not drawn) [Ibuprofen]
- cell viability (IL-6-GFP PC-9GR): 1.32 ± 0.12
- cell viability (IL-6-GFP PC-9): 1.06 ± 0.19

Structure (SMILES): Nc1ncn(C2OC(CO)C(O)C2O)c(=O)n1 (stereo not drawn) [Azacitidine]
- cell viability (IL-6-GFP PC-9GR): 1.04 ± 0.077
- cell viability (IL-6-GFP PC-9): 0.895 ± 0.15

Structure (SMILES): NC(=S)N/N=C/c1ncccc1N [Triapine]
- cell viability (IL-6-GFP PC-9GR): 0.255 ± 0.16
- cell viability (IL-6-GFP PC-9): 0.287 ± 0.024

Structure (SMILES): CCc1ccc(Cc2ccc3c(c2)C2(OC3)OC(CO)C(O)C(O)C2O)cc1.O (stereo not drawn) [Tofogliflozin(CSG 452)]
- cell viability (IL-6-GFP PC-9GR): 0.92 ± 0.21
- cell viability (IL-6-GFP PC-9): 1.02 ± 0.25

Structure (SMILES): CCOc1ccc(Cc2cc(C3OC(CO)C(O)C(O)C3O)ccc2Cl)cc1 (stereo not drawn) [Dapagliflozin]
- cell viability (IL-6-GFP PC-9GR): 1.37 ± 0.23
- cell viability (IL-6-GFP PC-9): 1.74 ± 0.67

Structure (SMILES): CCN(CC)Cc1cc(Nc2ccnc3cc(Cl)ccc23)ccc1O.Cl.Cl.O.O [Amodiaquine dihydrochloride dihydrate]
- cell viability (IL-6-GFP PC-9GR): 1.05 ± 0.011
- cell viability (IL-6-GFP PC-9): 0.756 ± 0.039

— the supplement of paper PMC8866396
